Test results reported in PubChem BioAssay (NCATS).
Results filed as inconclusive are left out. Calls of active or inactive are those of the source. Calls come from the whole dose curve; as a rule, active = well fitted curve in the direction sought with a large enough effect; inconclusive = small, poorly fitted or top-dose-only effect, or another doubt; inactive = no such curve, though single readings can be large; an effect the other way counts as inactive or inconclusive.

Assays:
[1] = biological target: Calcium and integrin-binding protein 1 (Homo sapiens) (UniProt Q99828); experiment: Primary qHTS for Identification of Calcium Integrin Binding Protein 1 (CIB1) Competitor (AID 1508620);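 note: GST tagged CIB1 binding a fluorescein labelled alphaIIb integrin peptide tracer; top concentration of the series differs between compounds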
Calcium and integrin-binding protein 1 (Homo sapiens), sequence (Q99828 whole entry, looked up): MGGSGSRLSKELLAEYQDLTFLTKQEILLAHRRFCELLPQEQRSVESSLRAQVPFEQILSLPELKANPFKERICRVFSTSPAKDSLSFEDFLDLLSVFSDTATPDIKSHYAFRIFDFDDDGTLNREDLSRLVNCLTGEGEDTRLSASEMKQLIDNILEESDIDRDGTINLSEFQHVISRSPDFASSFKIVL
In short: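 Fluorescence polarization competition: CIB1-GST (1 uM final) preincubated with compound 15 min at room temperature, then FITC-labeled alphaIIb peptide (100 nM final) added for another 15 min. Polarization read at Ex 480/Em 540.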

[2] = Primary qHTS for inhibitors of nuclear receptor binding SET domain protein 2 (NSD2) in an isogenic RCH-ACV NSD2 p.E1099K mutant (9B) (AID 1645876); note: nearly all actives have a fitted effect of over 70% in size
[3] = Primary qHTS for inhibitors of nuclear receptor binding SET domain protein 2 (NSD2) in an RCH-ACV wild type WT cells (2C) (AID 1645877); note: nearly all actives have a fitted effect of over 70% in size

Measured: Potency

C[C@@H]1CC[C@]2(C(=O)O)CC[C@]3(C)C(=CCC4[C@@]5(C)C[C@@H](O)[C@@H](O)C(C)(C)C5CC[C@]43C)C2[C@]1(C)O (stereo partly specified)
inactive: all assays above

COc1ccc([C@H]2OC[C@H]3[C@@H]2CO[C@@H]3c2ccc(O[C@@H]3O[C@H](CO)C(O)[C@H](O)[C@H]3O)c(OC)c2)cc1OC (stereo partly specified)
inactive: all assays above

O=C(C1OC1/C=C/c1ccc2c(c1)OCO2)N1CCCCC1 (stereo unspecified)
inactive: all assays above

O=C(O)/C=C/c1ccc2occc2c1O[C@@H]1O[C@H](CO)[C@@H](O)[C@H](O)[C@H]1O
inactive: all assays above

CC1(C)O[C@H]2CC(=O)OC[C@@]23C1=C(O)C(=O)[C@]1(C)C3CC[C@@]2(C)[C@H](c3ccoc3)OC(=O)[C@H]3O[C@]321 (stereo partly specified)
inactive: all assays above

C[C@@H]1C[C@@H](O)[C@@]23CO[C@]2(CO)C[C@@H](O)CC3[C@@]12CC(c1ccoc1)OC2=O (stereo partly specified)
inactive: all assays above

CC(=O)OCC1=CCC2C(C)(C)CCCC2(C)C12CCC(C)(CC(=O)O)O2 (stereo unspecified)
inactive: all assays above
